Sfp PPTase inh: Sfp phosphopantetheinyl transferase inhibition; Q9F4F7; Biochemical Sfp PPTase activity, qHTS; Potency, µM, actives largely listed as inhibitors; hit rate 3.5% among 310,000; AID 1490;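 further: the enzyme is Sfp with the accession as filed and its product quenches rhodamine fluorescence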
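Fluorescence-quenching assay: 15 nM Sfp-PPTase preincubated 15 min at room temperature with compound, then 5 uM rhodamine-CoA and 12.5 uM BHQ-2-labelled YbbR peptide added. Fluorescence (ex 525/em 598 nm) read at start and after 30 min; difference gives rate.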
G9a inh: inhibitors of human histone lysine methyltransferase G9a; G9a H3K9 monomethylation, AlphaScreen, 2 h; hit rate 8.8% among 350,000; Q96KQ7; Potency, µM (highest dose often 102 µM), hits mostly inhibitors; further: nearly all actives have a fitted effect of over 75% in size
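Quantitative HTS format: methyltransferase activity on a biotin-tagged H3K9 peptide is measured by AlphaScreen, using a rabbit anti-monomethyl-H3K9 antibody with streptavidin donor and anti-IgG acceptor beads. Final levels are 20 nM enzyme, 500 nM peptide, 20 uM SAM; 2 h RT.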
BAZ2B block: blocks human BAZ2B | Q9UIF8 | AlphaScreen BAZ2B-H3K14Ac peptide displacement | Potency, µM (top dose mostly 114 µM), most hits filed as inhibitors | hit rate 4.4% among 360,000; further: nearly all actives have a fitted effect of over 60% in size
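In this displacement format the biotinylated H3(5-23) peptide acetylated at Lys14 serves as ligand at 50 nM, with BAZ2B at 50 nM in PBS pH 7.4 containing 0.01% Tween-20. Donor and acceptor beads are 10 ug/mL final.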
JMJD2A Tudor inh: blocks the human JMJD2A Tudor domain | AlphaScreen JMJD2A-Tudor / H3K4me3 peptide binding | Potency, µM (series often up to 114 µM), actives largely listed as inhibitors | hit rate 4.4% among 390,000 | AID 504339; further: nearly all actives have a fitted effect of over 50% in size
L3MBTL1 block: blocks human L3MBTL1 | Q9Y468 | AlphaScreen L3MBTL1–H3K9me1 peptide binding | Potency, µM (doses to about 57.1 µM), actives largely listed as inhibitors | hit rate 0.66% among 230,000 | AID 485360; further: nearly all actives have a fitted effect of over 60% in size
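Read-out is AlphaScreen signal from streptavidin donor and nickel chelate acceptor beads (10 ug/mL final each) bridging L3MBTL1 (50 nM) and biotinylated K9-monomethylated H3(1-15) peptide (75 nM), after 30 min compound exposure at room temperature.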
HP1b chromo inh: HP1-beta chromodomain-methylated histone interaction inhibition. AlphaScreen HP1-beta / biotin-H3K9me3 peptide binding. Potency, µM (highest dose often 114 µM), most hits filed as inhibitors. hit rate 0.56% among 390,000; further: nearly all actives have a fitted effect of over 70% in size
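AlphaScreen: HP1-beta (50 nM) preformed 30 min with biotin-H3(1-18)K9me3 peptide (50 nM) in PBS pH 7.4, 0.01% Tween-20. Compound added for 30 min at RT, then streptavidin donor/nickel chelate acceptor beads (10 ug/mL) for 30 min.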
Each line names hits and unclear results; the compound was inactive in the other large screens. The list is not random: actives were taken first. Their share in the collection is about 12%. The call rests on the fitted dose curve; in most records, active means well fitted curve in the direction sought with a large enough effect; inconclusive means small, poorly fitted or top-dose-only effect, or another doubt; inactive means no such curve, though single readings can be large; an effect the other way counts as inactive or inconclusive.

O=C(NCCN1CCN(c2ccc([N+](=O)[O-])cc2)CC1)NCc1ccccc1	BAZ2B block inconclusive
COc1ccc(C)cc1-n1[nH]nnc1=S	G9a inh 6.3µM, JMJD2A Tudor inh 25µM
COC(=O)c1ccc(CSc2nc3ccccc3c(=O)n2CC(C)C)o1	none
CCOC(=O)N/N=C1/C[C@@H](O)[C@@H](O)[C@@H]2[C@@H]3C(=O)N(C(C)(C)C)C(=O)[C@H]3CC[C@@H]12	none (no result: G9a inh, BAZ2B block, JMJD2A Tudor inh, L3MBTL1 block, HP1b chromo inh)
CN(C)CC(=O)Nc1ccc2cn[nH]c2c1	none (no result: G9a inh)
O=C(COc1ccccc1Cl)Nc1nc(-c2ccc(F)cc2)ns1	none (no result: Sfp PPTase inh, L3MBTL1 block)
C=CC[n+]1c(-c2ccc(OCC)cc2)csc1NNC(=O)Nc1ccccc1	G9a inh inconclusive, BAZ2B block 10µM, JMJD2A Tudor inh 22µM, HP1b chromo inh 14µM (no result: L3MBTL1 block)
CCc1cc2c(N3CCCCC3)ncnc2s1	G9a inh 50µM
CCCCCCCCCCCCC/C=C\[C@@H](O)[C@H](CO)NC(C)=O	none (no result: G9a inh, BAZ2B block, JMJD2A Tudor inh, L3MBTL1 block, HP1b chromo inh)
C/C(N)=C(/C#N)C(=O)CSc1nnc(Nc2c(C)cccc2C)s1	G9a inh 32µM, JMJD2A Tudor inh 56µM, HP1b chromo inh inconclusive
COC(=O)c1ccccc1NC(=O)CNCCc1ccc(OC)c(OC)c1	G9a inh 7.9µM, BAZ2B block 20µM, JMJD2A Tudor inh 25µM (no result: L3MBTL1 block)
Cc1ccccc1CC1SC(N)=NC1=O (stereo not drawn)	G9a inh 32µM
CCOCCCNC(=S)N(Cc1ccccc1)Cc1nc2ccccc2c(=O)[nH]1	Sfp PPTase inh inconclusive, G9a inh 10µM
Cc1nc2cnc(N(C)C)nc2n(CCC#N)c1=O	none (no result: BAZ2B block, JMJD2A Tudor inh, L3MBTL1 block, HP1b chromo inh)
CC(C)(C)OC(=O)N1CCC(c2c(C(=O)N3CCN(Cc4ccccc4)CC3)cnn2-c2cccc(Cl)c2)CC1	none (no result: Sfp PPTase inh, L3MBTL1 block)
CSc1ccccc1NC(=O)CSCc1ccc(C)cc1	none (no result: G9a inh)
COc1ccc(CN(C)Cc2c(O)ccc3cc(Br)ccc23)cc1OC	G9a inh 25µM, BAZ2B block inconclusive (no result: L3MBTL1 block)
COC(=O)c1ccccc1NC(=O)CN(C)Cc1ccccc1	none
CN(C)c1ccc(C(=O)Nc2sc(Nc3ccccc3)nc2C(N)=O)cc1	none (no result: Sfp PPTase inh, L3MBTL1 block)
CCC(=O)Nc1cccc(C2=NOC3(C2)C[C@@H](C(N)=O)N(C(=O)COc2ccc(Cl)cc2)C3)c1 (stereo partly drawn)	none (no result: L3MBTL1 block)
CCc1ccc(NC(=O)[C@H](C)NC(=O)C2CCN(C(=O)[C@@H](N)CC(C)C)CC2)cc1	G9a inh inconclusive (no result: L3MBTL1 block)
CC(C)(C)c1ccc(-c2nc(SCCCOc3ccccc3)n3[nH]c(=O)cc3n2)cc1	BAZ2B block 50.1µM, JMJD2A Tudor inh 50.1µM (no result: Sfp PPTase inh, L3MBTL1 block)
COC(C(=O)C(O)C(C)O)C1Cc2cc3cc(OC4CC(OC5CC(O)C(O)C(C)O5)C(O)C(C)O4)c(C)c(O)c3c(O)c2C(=O)C1OC1CC(OC2CC(OC3CC(C)(O)C(O)C(C)O3)C(O)C(C)O2)C(O)C(C)O1 (stereo not drawn)	none (no result: BAZ2B block, JMJD2A Tudor inh, L3MBTL1 block, HP1b chromo inh)
